Experimental data reported in PubChem BioAssay AID1159580 (chemical genetic matrix, 2015).
Several values for one entry are separate records, joined by “and”; a condition that tells them apart may be missing. Identical values can stand only once. The campaign covered roughly 5,500 compounds. About 2,000 (36%) were called active. About 18% were inconclusive and are not listed. Cut-off read from the data, not from the text of the source: active = normalized growth mostly below about 0.91 (no sharp cut-off); inconclusive = no clear call, values can overlap the other calls; inactive = mostly above about 0.92. Some of the results follow.

Test: chemical genetic growth profiling, strain panel (AID 1159580);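 note: tested at 20 µM; growth read once vehicle control cultures reached saturation at 30 °C; 1 = growth at the plate median or of vehicle wells; lower values mean less growth of the strain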
Settings: S. cerevisiae deletion strains, growth OD

Measured: normalized growth

CC1(C)S[C@@H]2[C@H](NC(=O)COc3ccccc3)C(=O)N2[C@H]1C(=O)O
inactive: locus YAL013W, strain DEP1, hits give low values 1 | locus YAL021C, strain ccr4, hits give low values 1.01 | locus YAL026C, strain drs2, hits give low values 1 | locus YAL030W, strain snc1, hits give low values 0.989 | locus YBL061C, strain skt5, hits give low values 0.985 | locus YBR009C, strain hhf1, hits give low values 1.01 | locus YBR021W, strain FUR4, hits give low values 1.02 | locus YBR023C, strain chs3, hits give low values 0.996 | locus YBR171W, strain sec66, hits give low values 0.969 | locus YBR229C, strain ROT2, hits give low values 1 | locus YBR231C, strain swc5, hits give low values 0.975 | locus YBR279W, strain paf1, hits give low values 0.999 | locus YCL011C, strain gbp2, hits give low values 1 | locus YCL016C, strain dcc1, hits give low values 1.02 | locus YCL029C, strain bik1, hits give low values 1.04 | locus YCL069W, strain vba3, hits give low values 0.993 | locus YCR088W, strain abp1, hits give low values 0.997 | locus YDL005C, strain med2, hits give low values 0.994 | locus YDL035C, strain GPR1, hits give low values 1.01 | locus YDL040C, strain nat1, hits give low values 0.993 | locus YDL074C, strain BRE1, hits give low values 1.01 | locus YDL101C, strain DUN1, hits give low values 1.01 | locus YDL134C, strain PPH21, hits give low values 1.01 | locus YDL185W, strain tfp1, hits give low values 1.01 | locus YDL192W, strain arf1, hits give low values 1.03 | locus YDR001C, strain nth1, hits give low values 0.99 | locus YDR069C, strain doa4, hits give low values 0.98 | locus YDR101C, strain arx1, hits give low values 1.02 | locus YDR137W, strain rgp1, hits give low values 0.975 | locus YDR150W, strain NUM1, hits give low values 0.999 | locus YDR159W, strain sac3, hits give low values 1 | locus YDR162C, strain NBP2, hits give low values 1.01 | locus YDR195W, strain ref2 0.955 | locus YDR297W, strain sur2, hits give low values 0.991 | locus YDR318W, strain mcm21, hits give low values 1.02 | locus YDR334W, strain swr1, hits give low values 0.993 | locus YDR335W, strain msn5, hits give low values 0.986 | locus YDR388W, hits give low values 1.02 | locus YDR392W, strain spt3, hits give low values 1.03 | locus YDR502C, strain sam2, hits give low values 1.03 | locus YEL003W, strain gim4, hits give low values 0.997 | locus YEL037C, strain rad23, hits give low values 0.992 | locus YEL061C, strain CIN8 (second series), hits give low values 0.986 | locus YEL061C, strain CIN8, hits give low values 1 | locus YER015W, strain faa2, hits give low values 0.999 | locus YER016W, strain bim1, hits give low values 1 | locus YER110C, hits give low values 1.02 | locus YER111C, strain swi4, hits give low values 0.99 | locus YER155C, strain BEM2 (second series), hits give low values 0.977 | locus YER155C, strain BEM2, hits give low values 0.999 | locus YER167W, strain BCK2, hits give low values 1 | locus YFR010W, strain ubp6, hits give low values 0.98 | locus YGL078C, strain dbp3, hits give low values 1.02 | locus YGL086W, strain mad1, hits give low values 1.01 | locus YGL167C, strain pmr1, hits give low values 0.996 | locus YGL173C, strain kem1, hits give low values 0.991 | locus YGL227W, strain vid30, hits give low values 0.984 | locus YGL240W, strain doc1, hits give low values 0.976 | locus YGL248W, strain PDE1, hits give low values 1.01 | locus YGL253W, strain hxk2, hits give low values 0.998 | locus YGR078C, strain PAC10, hits give low values 1.01 | locus YGR135W, strain pre9, hits give low values 1.02 | locus YGR229C, strain SMI1, hits give low values 1.01 | locus YGR252W, strain gcn5, hits give low values 1.02 | locus YHR013C, strain ard1, hits give low values 1 | locus YHR027C, strain rpn1, hits give low values 1.01 | locus YHR030C, strain SLT2, hits give low values 1.01 and 0.967 | locus YHR079C, strain IRE1 (second series), hits give low values 1.02 | locus YHR079C, strain IRE1, hits give low values 0.98 | locus YHR094C, strain hxt1, hits give low values 1.02 | locus YHR129C, strain ARP1, hits give low values 1 | locus YHR142W, strain chs7, hits give low values 1.01 | locus YHR200W, strain rpn10, hits give low values 1.02 | locus YIL066C, strain RNR3, hits give low values 1.01 | locus YIL073C, strain SPO22, hits give low values 1.07 | locus YIL125W, strain kgd1, hits give low values 1.02 | locus YIR030C, strain dcg1, hits give low values 1.03 | locus YJL092W, strain hpr5, hits give low values 0.976 | locus YJL095W, strain BCK1 (second series), hits give low values 0.99 | locus YJL095W, strain BCK1, hits give low values 1.01 and 0.99 | locus YJL115W, strain asf1, hits give low values 0.988 | locus YJL129C, strain trk1, hits give low values 0.955 | locus YJL134W, strain LCB3, hits give low values 1 | locus YJL154C, strain vps35, hits give low values 0.988 | locus YJL164C, strain tpk1, hits give low values 1.02 | locus YJL166W, strain qcr8, hits give low values 0.953 | locus YJL168C, strain set2, hits give low values 1.02 | locus YJL187C, strain SWE1 (second series), hits give low values 1.01 | locus YJL187C, strain SWE1, hits give low values 0.997 | locus YJR043C, strain POL32, hits give low values 1.01 | locus YJR066W, strain TOR1, hits give low values 0.92
